# Where “and” joins values, the source holds several entries; their conditions need not be identical. Identical values can stand only once. Results filed as inconclusive are left out. Calls of active or inactive are those of the source. Calls follow the shape of the dose curve; as a rule, active = well fitted curve in the direction sought with a large enough effect; inconclusive = small, poorly fitted or top-dose-only effect, or another doubt; inactive = no such curve, though single readings can be large or run the other way.
# Assay: qHTS Assay for Identifying Gametocytocidal Compounds (AID 743244);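 as to max response: actives lower the fluorescent signal which means gametocytes are killed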
# Details: P. falciparum 3D7 stage III-V gametocytes, alamarBlue, 72 h; max response: hits give low values
# How it was run: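 In this qHTS viability screen, late-stage 3D7 gametocytes are incubated with compound for 72 h, then with alamarBlue for 24 h; reduced resorufin fluorescence marks killing.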
# % is scaled to controls: 0 for no effect and ±100 for the full control effect; potency is read from the fitted curve at half-maximal effect.
Compound,max response,Potency
CCC1(CC)C(=O)NC(=O)NC1=O,-6.5% (inactive),–
C[C@]12CC[C@H]3[C@@H](CCC4=CC(=O)CC[C@@H]43)[C@@H]1CC[C@@H]2O,-13.9% (inactive) and -1.26% (inactive),–
Clc1ccc(CO/N=C(\Cn2ccnc2)c2ccc(Cl)cc2Cl)c(Cl)c1,–,10 µM (active)
COc1cc(C[C@@H](C)N)c(OC)cc1C,-6.71% (inactive),–
CN(C)C(=S)SC(=S)N(C)C,–,0.794 µM (active)
COc1cc(C[C@@H](C)N)c(OC)cc1Br,0.803% (inactive),–
NCc1cccnc1,-3.33% (inactive),–
CCC1(c2ccccc2)CCC(=O)NC1=O (stereo not drawn),-3.28% (inactive),–
Nc1ccc(N)cc1,-1.22% (inactive),–
CN(C)CCc1c[nH]c2ccc(O)cc12,-10.2% (inactive),–
CN1C(=O)CN=C(c2ccccc2)c2cc([N+](=O)[O-])ccc21,4.86% (inactive),–
NC(=O)OCCCc1ccccc1,-5.39% (inactive),–
C[N+](C)(C)CCCCCCCCCC[N+](C)(C)C,-0.962% (inactive),–
C[C@]12CC[C@H](O)CC1=CC[C@@H]1[C@@H]2CC[C@]2(C)C(=O)CC[C@@H]12,-7.96% (inactive),–
CN(C)C(=O)Oc1cc(OC(=O)N(C)C)cc(C(O)CNC(C)(C)C)c1 (stereo not drawn),14.4% (inactive),–
Oc1ccc2[nH]cc(CCCCN3CC=C(c4ccccc4)CC3)c2c1,-6.56% (inactive),–
COP(=S)(OC)Oc1ccc(S(N)(=O)=O)cc1,5.01% (inactive),–
C#C[C@]1(O)C=C[C@H]2[C@@H]3CCC4=CC(=O)CC[C@@H]4[C@H]3CC[C@@]21CC,2.38% (inactive),–

# From PubChem BioAssay (NCATS)
